Source: PubChem (National Center for Advancing Translational Sciences (NCATS))
Compounds with a hit are over-represented: about 2.4% of the library has one in this group of screens.
D2 PAM-1: Beta-Arrestin HTS for Positive Allosteric Modulators of the Human D2 Dopamine Receptor: Potentiators; DiscoveRx D2 beta-arrestin cells, luminescence, 90 min; 100% = 57 uM dopamine signal; potentiation, % (no concentration beside the values); 360,000 compounds, 0.23% hits; AID 624464, 2012; in the data active means potentiation above about 50%; inconclusive means mostly about 30% to 49%
Target sequence (P14416 whole entry, looked up): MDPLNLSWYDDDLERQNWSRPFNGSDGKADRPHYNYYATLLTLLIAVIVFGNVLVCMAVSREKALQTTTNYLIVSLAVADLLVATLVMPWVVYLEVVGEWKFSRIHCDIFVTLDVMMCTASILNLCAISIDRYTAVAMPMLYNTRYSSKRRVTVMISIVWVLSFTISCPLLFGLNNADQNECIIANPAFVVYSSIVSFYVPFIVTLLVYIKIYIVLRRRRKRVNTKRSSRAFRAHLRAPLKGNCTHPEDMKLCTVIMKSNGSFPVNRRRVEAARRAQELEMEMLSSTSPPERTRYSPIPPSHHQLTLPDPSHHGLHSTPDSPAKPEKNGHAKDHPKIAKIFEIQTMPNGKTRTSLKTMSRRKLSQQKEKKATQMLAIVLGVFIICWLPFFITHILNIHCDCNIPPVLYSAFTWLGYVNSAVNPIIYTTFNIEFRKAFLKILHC
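D2 cells co-treated with compound plus 50 nM dopamine (EC20) for 90 min at 37 deg C to detect potentiation. Beta-arrestin recruitment was read as enzyme-fragment luminescence after 1 h at ambient temperature. Full response was set by 57 uM dopamine.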
D2 antag: HTS Assay for Allosteric Antagonists of the Human D2 Dopamine Receptor: Primary Screen for Antagonists; inhibition, % at 10 µM; AID 485344, 2010; HEK293 TREx D2 cells, calcium flux, dopamine EC80; 340,000 compounds, 2% hits; in the data active means inhibition above about 30%; inactive means below that, where a call was filed; further: 0% is about no effect
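Calcium flux kinetic readout in an inducible HEK293 TREx D2 line plated overnight at 30 C. After 180 s compound exposure, an EC80 dopamine challenge follows with another 180 s kinetic read to detect antagonism.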
D2 PAM-2: HTS Assay for Positive Allosteric Modulators of the Human D2 Dopamine Receptor: Primary Screen for Potentiators. potentiation, % at 10 µM. AID 485347, 2010. 340,000 compounds, 0.34% hits. D(2) dopamine receptor (Homo sapiens), P14416. HEK293 T-REx D2, calcium flux, EC20 dopamine potentiation;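 active means potentiation over 3 SD above the plate norm, cut at about 30% in these data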; further: 0% is about no effect
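Tetracycline-induced HEK293 T-REx cells force-coupled to calcium signalling expressed D2; compounds were pin-added after a 10 s baseline, read kinetically 180 s, then an EC20 dopamine challenge followed with a further 180 s calcium read.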
D2 ag-1: HTS Assay for Allosteric Agonists of the Human D2 Dopamine Receptor: Primary Screen for Agonists; HEK293 T-REx D2 cells, calcium flux agonist mode; activation, % at 2 µM; 340,000 compounds, 0.53% hits; AID 485358, 2010;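 active means activation over 3 SD above normal in the single-dose calcium agonist read, cut at about 30% in these data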; further: 0% is about no effect
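HEK293 Trex D2 cells, tetracycline-induced, o/n 30 C 5% CO2; no-wash Ca dye, RT 30–90 min; 10-cycle baseline, 23 nl cpd added, kinetic Ca read 180 s; agonist hits = positive Ca response.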
D2 ag-2: Beta-Arrestin HTS for Positive Allosteric Modulators of the Human D2 Dopamine Receptor: Agonists | 360,000 compounds, 0.084% hits | AID 624465, 2012 | activation, % (no concentration beside the values) | DiscoveRx PathHunter D2 beta-arrestin, luminescence, 90 min; 100% = 57 uM dopamine signal; in the data active means activation above about 40%; inconclusive means between about 15% and that limit
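DiscoveRx PathHunter D2 beta-arrestin cells (2,100/well) attached overnight, then compound-stimulated 90 min at 37 C in HBSS/10 mM HEPES/0.1% Tween-20 buffer; beta-galactosidase complementation read by luminescence after 1 h at ambient temperature. Dopamine 57 uM final (EC100) as control.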
D3 arrestin ag: qHTS of D3 Dopamine Receptor Agonist: D3 Dopamine Receptor B-arrestin Agonist Confirmatory Assay. shares compounds with D2 ag-1. DiscoveRx D3 beta-arrestin cells, luminescence, 90 min. Potency, µM (doses to about 76.9 µM), for inactives: at the highest dose activation, usual class: activators. 2,300 compounds, 4% hits;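 further: potency means the concentration at half of the fitted maximal effect; 100% = dopamine control response; nearly all actives have a fitted effect of over 70% in size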
D2 ag-3: qHTS of D3 Dopamine Receptor Agonist: D2 Dopamine Receptor B-arrestin Agonist Counterscreen | shares compounds with D2 ag-1 | DiscoveRx PathHunter D2 beta-arrestin, luminescence, 90 min; response scale: percent relative to full dopamine signal | Potency, µM (series often up to 76.9 µM), for inactives: top-dose activation, hits mostly activators | 2,300 compounds, 5.9% hits | AID 720507, 2013; further: potency means the concentration at half of the fitted maximal effect; % of control where 0% means no effect; nearly all actives have a fitted effect of over 70% in size
An asterisk follows results filed as active. Unless noted, the call rests on the fitted dose curve; in most records, active means well fitted activation curve with a large enough effect; inconclusive means small, poorly fitted or top-dose-only effect; inactive means flat fitted curve, though single readings scatter.

How did Cc1[nH]nc2nc(SCC(=O)NCCC3=CCCCC3)n(-c3ccc(Br)cc3)c(=N)c12 do in these assays?
D2 PAM-1: -1; D2 antag: -16; D2 PAM-2: -24; D2 ag-1: 41*; D2 ag-2: 7; D3 arrestin ag: 9%; D2 ag-3: 0%

Results for Cc1oc(-c2ccc(C(=O)NCc3ccccc3Cl)cc2)nc1CN1CCc2ccccc21 ?
D2 PAM-2: 3; D2 ag-1: 0

Results for CCCN(CCC)CCCNC(=S)Nc1ccc2nc(N3CCN(CC)CC3)cc(C)c2c1 ?
D2 PAM-1: -13; D2 antag: -1; D2 PAM-2: -16; D2 ag-1: 17; D2 ag-2: -1; D3 arrestin ag: 8%; D2 ag-3: 2%

How did COc1ccc(CN2C(=O)C(C)N(C(=O)c3c(F)cccc3F)c3ccccc32)cc1 (stereo not given) do in these assays?
D2 PAM-1: -6; D2 antag: 23; D2 PAM-2: 2; D2 ag-1: 0; D2 ag-2: -1; D3 arrestin ag: 7%; D2 ag-3: -4%

Results for CCCCN(CC)CCCNC(=O)CC1Oc2ccccc2NC1=O (stereo not given) ?
D2 PAM-1: inconclusive; D2 antag: 87*; D2 PAM-2: -18; D2 ag-1: 81*; D2 ag-2: 53*; D3 arrestin ag: inconclusive; D2 ag-3: 50µM*

How did Cc1ccc2c(c1)-c1c(c(C(=O)NCCc3ccccc3)nn1C)CS2 do in these assays?
D2 PAM-2: 3; D2 ag-1: 2

How did CCOc1ccc(-n2c(SCC(N)=O)nc3c(oc4ccccc43)c2=O)cc1 do in these assays?
D2 PAM-2: 7; D2 ag-1: 3

What do the screens show for `CCOC(=O)C1CCN(C(c2cccc(F)c2)c2c(O)cc(C)n(CCOC)c2=O)CC1` (stereo not given)?
D2 PAM-2: -1; D2 ag-1: 4

What do the screens show for `Cc1ccc(NC(=O)C[n+]2cc(-c3ccccc3)n3c2CCC3)cc1`?
D2 PAM-1: -12; D2 antag: 56*; D2 PAM-2: -30; D2 ag-1: 71*; D2 ag-2: -2; D3 arrestin ag: -10%; D2 ag-3: 2%

Results for COc1ccc(S(N)(=O)=O)cc1C(=O)NCCCN1CCN(c2cccc(Cl)c2)CC1 ?
D2 PAM-1: -12; D2 antag: 50*; D2 PAM-2: -19; D2 ag-1: 56*; D2 ag-2: 10; D3 arrestin ag: 13%; D2 ag-3: 24%

What do the screens show for `COc1ccc(CCNC(=O)CSc2cn(Cc3ccccc3)c3ccccc23)cc1OC`?
D2 PAM-1: -3; D2 antag: -10; D2 PAM-2: 0; D2 ag-1: -1; D2 ag-2: -5

Results for CCOC(=O)c1ccc(NC(=O)CSc2nccn2-c2cc(C)cc(C)c2)cc1 ?
D2 PAM-2: -3; D2 ag-1: 1

What do the screens show for `Cc1cc(C)nc(N2CCCC(C(=O)NCc3ccc4c(c3)OCO4)C2)n1` (stereo not given)?
D2 PAM-1: -5; D2 antag: -5; D2 PAM-2: 1; D2 ag-1: -1; D2 ag-2: -6

What do the screens show for `CCCCC12CN3CC(C)(CN(C1)C3c1c[nH]c3ccccc13)C2=O` (stereo not given)?
D2 PAM-2: 3; D2 ag-1: 5

Results for O=C(CCSc1ccc(Cl)cc1)NCc1ccncc1 ?
D2 PAM-1: -10; D2 antag: -3; D2 PAM-2: -2; D2 ag-1: 1; D2 ag-2: -1

Results for CC12CCC(C(=O)N(CCCCN3CCN(c4ccccn4)CC3)C1=O)C2(C)C (stereo not given) ?
D2 PAM-1: 57*; D2 antag: 84*; D2 PAM-2: -21; D2 ag-1: 73*; D2 ag-2: 73*; D3 arrestin ag: inconclusive; D2 ag-3: 0.071µM*

How did N/C(=N\OC(=O)c1ccc([N+](=O)[O-])cc1Cl)c1ccccn1 do in these assays?
D2 PAM-1: 17; D2 antag: 0; D2 PAM-2: -2; D2 ag-1: 1; D2 ag-2: inconclusive

How did Cc1ccc(CN2CCN(c3cccc4[nH]ccc34)CC2)cc1 do in these assays?
D2 PAM-1: -25; D2 antag: 72*; D2 PAM-2: -21; D2 ag-1: 73*; D2 ag-2: inconclusive; D3 arrestin ag: -5%; D2 ag-3: inconclusive

What do the screens show for `CCOC(=O)C1(Cc2cccc(OC)c2)CCN(Cc2cnc(SC)nc2)CC1`?
D2 PAM-1: 3; D2 antag: 93*; D2 PAM-2: -19; D2 ag-1: 59*; D2 ag-2: -2; D3 arrestin ag: 0%; D2 ag-3: inconclusive

How did COc1cc(NC(=O)c2cc(-c3ccccc3O)no2)cc(OC)c1OC do in these assays?
D2 PAM-2: 4; D2 ag-1: 0

What do the screens show for `CCN(CC)CCNC(=O)CCn1c(=O)c2cccn2c2cccnc21`?
D2 PAM-2: -2; D2 ag-1: 2

How did COc1cc(CNc2ncc(-c3ccc(Br)cc3)n2C)cc(OC)c1OC do in these assays?
D2 PAM-1: -4; D2 antag: 2; D2 PAM-2: -11; D2 ag-1: -1; D2 ag-2: 0

What do the screens show for `CCC(c1nnnn1Cc1ccc2c(c1)OCO2)N1CCN(c2ccccc2)CC1` (stereo not given)?
D2 PAM-1: 0; D2 antag: 79*; D2 PAM-2: -33; D2 ag-1: 80*; D2 ag-2: inconclusive; D3 arrestin ag: 3%; D2 ag-3: inconclusive

How did CCOC(=O)c1ccc(NC(=O)CSc2nnc(-c3ccncc3)n2-c2ccccc2)cc1 do in these assays?
D2 PAM-2: -5; D2 ag-1: 0

How did COc1ccc(-n2c(SCC(=O)NCc3ccc(F)cc3)nc3c([nH]c4ccccc43)c2=O)cc1 do in these assays?
D2 PAM-2: -1; D2 ag-1: 0
